# Screening results deposited in PubChem by National Center for Advancing Translational Sciences (NCATS).
# Rows were chosen to be rich in hits. Some 7.5% of all compounds tested hit in one or more screens of this group.
# ELG1 genotoxic: qHTS screen for small molecules that induce genotoxicity in human embryonic kidney (HEK293T) cells expressing luciferase-tagged ELG1. hit rate 1.3% among 330,000. AID 504466, 2011. HEK293T ELG1-luciferase reporter, luminescence, 16 h. Potency, µM (series often up to 46 µM), inactives show at the highest dose activity change, positive = activation, usual class: activators; also: % of control where 0% means no effect; nearly all actives have a fitted effect of over 60% in size
#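 Screening used a luciferase reporter fused to human ELG1 in HEK293T cells. Luminescence was read on a CCD plate imager after 16 hr exposure and 30 min ONE-Glo incubation.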
# Rab9 prom act: qHTS Assay for Rab9 Promoter Activators. Huh7 Rab9 promoter-luciferase reporter, luminescence, 24 h. Potency, µM (doses to about 9.22 µM), inactives show at the top dose activation, negative = inhibition, actives largely listed as activators. hit rate 2.8% among 320,000. AID 485297, 2010; also: % of control where 0% means no effect; nearly all actives have a fitted effect of over 60% in size
#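 Huh7 cells stably carrying Rab9 promoter–luciferase reporter, plated 1500 cells/well, compound added after 2 h and incubated 24 h at 37 °C; luciferase luminescence then read after 10 min with detection reagent.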
# FLuc counter: qHTS profiling assay for firefly luciferase inhibitor/activator using purifed enzyme and Km concentrations of substrates (counterscreen for miR-21 project); purified FLuc, Km substrates, luminescence inhibition; Potency, µM (highest dose often 57.5 µM), for the others: at the top dose activity change, negative = inhibition, hits mostly inhibitors; hit rate 6.9% among 360,000;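 also: plate controls were vehicle for no effect and reference inhibitor for full effect; nearly all actives have a fitted effect of over 55% in size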
# Target sequence (P08659 whole entry, looked up): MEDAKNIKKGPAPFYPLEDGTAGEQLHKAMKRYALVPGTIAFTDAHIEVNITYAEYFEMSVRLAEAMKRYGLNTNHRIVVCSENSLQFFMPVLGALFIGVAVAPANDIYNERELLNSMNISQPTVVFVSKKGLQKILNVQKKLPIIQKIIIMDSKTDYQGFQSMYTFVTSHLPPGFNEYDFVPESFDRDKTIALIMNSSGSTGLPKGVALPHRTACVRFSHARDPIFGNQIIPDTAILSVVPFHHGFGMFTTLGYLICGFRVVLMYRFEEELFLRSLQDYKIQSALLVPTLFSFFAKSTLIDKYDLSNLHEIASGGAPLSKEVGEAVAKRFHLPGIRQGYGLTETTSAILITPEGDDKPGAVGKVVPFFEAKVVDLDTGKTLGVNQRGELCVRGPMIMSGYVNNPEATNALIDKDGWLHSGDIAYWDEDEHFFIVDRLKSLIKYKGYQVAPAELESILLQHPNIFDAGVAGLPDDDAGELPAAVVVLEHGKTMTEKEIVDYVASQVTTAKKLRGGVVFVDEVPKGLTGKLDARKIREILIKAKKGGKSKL
#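 Purified P. pyralis luciferase, 10 nM final, with Km-level 10 uM D-luciferin and 10 uM ATP in 50 mM Tris acetate pH 7.5, 10 mM Mg acetate, 0.01% Tween-20, 0.05% BSA; 6-point qHTS titration about 60 µM downward; luminescence read.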
# SMN2 splice up: qHTS Assay for Enhancers of SMN2 Splice Variant Expression; hit rate 2.8% among 210,000; HEK293 SMN2-luciferase splicing reporter, luminescence, 30-36 h; AID 1458, 2008; Potency, µM (doses to about 46.1 µM), without a hit: at the highest dose activity change, positive = activation, actives largely listed as activators; also: % of control where 0% means no effect; nearly all actives have a fitted effect of over 55% in size
#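 qHTS luciferase splicing reporter: luminescence rises when SMN2 exon 7 is included in transfected HEK293 cells. Compound exposure lasted 30-36 h at 37C, with 4.5 mM final sodium butyrate as control, followed by a ONE-Glo read.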
# NPC1 promoter act: qHTS Assay for NPC1 Promoter Activators. Huh7 NPC1 promoter luciferase reporter, 24 h. Potency, µM (top dose mostly 9.22 µM), inactives show at the top dose activation, usual class: activators. hit rate 2.4% among 320,000. AID 485313, 2010; also: % of control where 0% means no effect; nearly all actives have a fitted effect of over 60% in size
#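 Huh7 cells stably carrying NPC1 promoter–luciferase, plated in Opti-MEM with 10% FBS for 2 h, were exposed to compound in DMSO for 24 h at 37 °C; luciferase reagent was added for 10 min and luminescence read.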
# Starred values were filed as active, the others as inactive; ? = inconclusive; / = no result shown; [ ] = dose if it differs, or a comment. Calls follow the shape of the dose curve; as a rule, active = well fitted curve in the direction sought with a large enough effect; inconclusive = small, poorly fitted or top-dose-only effect, or another doubt; inactive = no such curve, though single readings can be large; an effect the other way counts as inactive or inconclusive. Potency is read from the fitted curve at half-maximal effect.
SMILES,ELG1 genotoxic,Rab9 prom act,FLuc counter,SMN2 splice up,NPC1 promoter act
COc1cc(C(c2c(C)[nH][nH]c2=O)c2c(C)[nH][nH]c2=O)ccc1OC(=O)c1ccccc1OC,/,/,?,8.0%,/
COc1ccc(CCNC(=O)Cc2c(C)c3c(cc(C)c4c(C)coc43)oc2=O)cc1OC,/,/,-8.5%,-6.5%,/
Cc1cc(C)c(C)c(S(=O)(=O)N2CCC(C(=O)Nc3ccc(S(=O)(=O)N4CCOCC4)cc3)CC2)c1C,-12.9%,-7.9%,6.7%,/,-4.2%
COc1ccc(Nc2cc(Nc3cccc(OC)c3)ncn2)cc1,?,?,2.69µM*,/,?
Cc1ccc(C(=O)O/N=C/c2ccc3c(c2)OCO3)cc1,-0.1%,9.5%,1.2µM*,1.8%,0.4%
O=C1S/C(=C\C=C\c2ccco2)C(=O)N1c1ccc(O)cc1,?,?,15.1µM*,23.3%,26.2%
CC(C)(C)c1cc(NCCCn2ccnc2)n2ncc(-c3ccccc3)c2n1,?,2.24µM*,5.36µM*,/,2µM*
Cc1nc(-c2cccc(NC(=O)c3ccc(-n4cccn4)cc3)c2)cs1,-2.9%,-7.1%,6.75µM*,/,-0.5%
Cc1cccc(-c2noc(-c3ccno3)n2)c1,?,?,21.3µM*,/,28.5%
Cc1c(NS(=O)(=O)c2ccc(NCC3CCCO3)c([N+](=O)[O-])c2)c(=O)n(-c2ccccc2)n1C (configuration not stated),-3.8%,-1.8%,4.0%,-7.8%,-6.2%
CCCSc1nnc2n(-c3ccccc3OC)c(=O)c3c4c(sc3n12)CCC4,3.5%,-5.6%,2.6%,0.3%,-0.6%
COc1cccc(N2CCN(C(=O)c3ccc4nc(N5CCCCC5)sc4c3)CC2)c1,?,?,19µM*,-21.5%,?
CCc1ccc(-c2cc(C)no2)cc1S(=O)(=O)N1CC(=O)Nc2ccccc21,1.0%,-3.0%,1.3%,/,-1.0%
CCCOc1ccc(C2=CSC3=NCCN23)cc1[N+](=O)[O-],1.5%,-3.8%,2.0%,/,-3.4%
COc1ccc(C(=O)Cc2cc3ccccc3oc2=O)cc1,?,?,12µM*,/,3.55µM*
O=C(O)c1cc(-c2cccc3ccccc23)nc2ccccc12,-6.9%,-2.4%,26.9µM*,/,1.3%
COC(=O)c1ccc(COc2ccccc2/C=C/C(=O)c2ccc(OCC(=O)O)cc2)cc1,-5.0%,3.4%,5.36µM*,/,-0.2%
O=C(C1CCC(CNS(=O)(=O)c2ccc(Br)s2)CC1)N1CCN(c2ccc(F)cc2)CC1 (configuration not stated),/,/,-9.0%,2.0%,/
CCOc1ccccc1Nc1cc2n(c(=O)n1)CCc1cc(OC)c(OC)cc1-2,14.1%,-4.0%[1.84 µM],-1.0%,/,-3.8%
O=C(CCC(=O)Nc1ccccc1)N/N=C/c1ccncc1,-2.4%,7.7%,12µM*,-10.9%,7.6%
O=C(NC1CC1)c1cc2c(s1)-c1ccccc1OC2,?,10.8%,12µM*,-46.3%,27.2%
O=C(CNC(=O)c1ccccc1)OC1CCCCC1,?,0.891µM*,12µM*,12.6µM*,3.98µM*
O=C(/C=C/c1ccccc1)Nc1cccc(C(=O)O)c1,-14.7%,?,0.0675µM*,/,?
COC(=O)Cc1ccc(NC(=O)c2ccc(Br)o2)cc1,18.4µM*,?,16.9µM*,?,?
CCN(CC)c1ccc2cc(C(=O)NCc3ccc(F)cc3)c(=N)oc2c1,-11.1%,0.1%,16.9µM*,/,2.8%
SMILES,ELG1 genotoxic,Rab9 prom act,FLuc counter,SMN2 splice up,NPC1 promoter act
CCOC(=O)c1ccc(NC(=O)c2nn(CC)cc2Br)cc1,?,?,10.7µM*,?,?
Cc1cc(C)cc(NC(=O)CCN2CCCC2)c1,-1.9%,-2.5%,-0.3%,/,-1.0%
COc1ccc(NC(=O)c2ccccc2NS(=O)(=O)c2ccc(C)cc2)c([N+](=O)[O-])c1,-2.4%,3.3%,-8.8%,-56.0%,-4.7%
CC1=NN(c2ccc(C)cc2)C(=O)/C1=C/c1ccc(-c2cc([N+](=O)[O-])ccc2O)o1,-6.6%,-4.3%,12µM*,/,-0.2%
CCCCc1ccc(Nc2ncnc3nc[nH]c23)cc1,8.2µM*,?,10.7µM*,5.0%,?
O=C(Nc1ccc(S(=O)(=O)N2CCCCC2)cc1)C1CC1,-8.6%,-6.2%,-0.7%,/,-6.3%
Cc1ccc(C(=O)COC(=O)c2cc(Cl)nc3ccccc23)cc1,1.7%,0.7%,10.7µM*,1.3%,-1.3%
N#Cc1cccc(NC(=O)CSc2nnc(-c3n[nH]c4ccccc34)o2)c1,20.2%,?,-15.4%,12.6µM*,?
Cc1ccccc1C(=O)Nc1ccc(NC(=O)c2cccs2)cc1,/,/,?,3.55µM*,/
Cc1ccc(CSCC(=O)N(C)CC(=O)Nc2c(Cl)cccc2Cl)cc1,-6.5%,0.2%,1.0%,/,2.6%
COc1cc(-c2nc3ccc(C)cn3c2Nc2ccc3c(c2)OCCO3)ccc1O,4.5%,0.3%,21.3µM*,?,1.2%
O=C(COC(=O)CC1CC2CCC1C2)Nc1cc([N+](=O)[O-])ccc1F (configuration not stated),0.7%,1.6%,1.0%,4.4%,-9.1%
Cc1ccc(NC(=O)Cn2c(-c3ccc4c(c3)OCO4)cn(-c3ccccc3)c2=O)cc1,/,/,12µM*,?,/
O=C(NC(=S)Nc1cc([N+](=O)[O-])ccc1O)c1cccnc1,8.2%,?,16.9µM*,-6.1%,19.4%
O=C(O)c1cccc(NC(=O)c2ccc(CN3C(=O)c4ccccc4C3=O)cc2)c1,0.1%,7.8%,12µM*,/,1.9%
CC(=O)Nc1cccc(-c2nc3ccccc3[nH]2)c1,3.8%,22.6%,?,-34.2%,6.2%
COC(=O)c1ccc(NC(=O)CC(=O)Nc2ccc(C(=O)OC)cc2)cc1,1.7%,-3.4%,0.7%,/,-2.0%
CCC(=O)NCCc1nc2cc(NC(=O)c3ccc(OC)cc3)ccc2n1C,8.91µM*,?,16.9µM*,12.6µM*,?
Cc1ccnc(SCC(=O)c2ccc(Br)cc2)c1C#N,11.9%,2.82µM*,21.3µM*,14.1µM*,3.55µM*
Cc1ccc(C)c(C(=O)COc2ncnc3ccccc23)c1,1.6%,17.7%,?,14.2%,8.2%
CCc1ccc(-c2csc(-c3c[nH]c4ccccc34)n2)cc1,?,1.12µM*,21.3µM*,12.6µM*,2.51µM*
CCN(CC(=O)NCc1cccs1)CC(=O)Nc1c(Cl)ccc(C)c1Cl,-5.6%,0.7%,-2.2%,/,-6.2%
c1cncc(-c2noc(-c3ccc4ccccc4c3)n2)c1,2.06µM*,0.282µM*,1.2µM*,/,0.316µM*
NC(=O)NC(=O)C[n+]1cccc(/C=N/O)c1,-1.3%,17.5%,-0.3%,3.7%,9.9%
Cc1ccc(-n2c(=S)[nH]c3sc4c(c3c2=O)CCc2ccccc2-4)cc1,0.0%,1.8%,6.2%,/,-1.3%
COc1ccc(/C=N/NC2=NCCCCC2)cc1,?,?,?,-3.3%,2.2%
